The test system of assay [1] is transactivating tegument protein VP16 (Human herpesvirus 1). In words: compounds suppressing VP16-driven luciferase signal – cell-based, luminescence, single concentration, counter-screen for SRC2 inhibitor project (AID 652007). The conditions noted are these: cell-based VP16 transactivation luciferase reporter, at 8.9 µM, active compounds read high.
For assay [2], the target named is Nuclear receptor coactivator 2 (Homo sapiens) (UniProt Q15596). In words: inhibition of GAL4-SRC2 driven luciferase expression – cell-based, luminescence, HEK293, triplicate, confirmation (AID 652008;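 active = mean inhibition above 46.5%, the solvent-only control mean plus 3 SD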;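 also: 0% = DMSO-treated cells and 100% = Gossypol at 36 µM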). The conditions noted are these: HEK293 GAL4-SRC2 luciferase reporter, at 8.9 µM, active compounds read high. (In general: Reporter assays use an easily measured gene product as a stand-in for the process of interest.)

Assay [3] concerns the target Galanin receptor type 2 (Homo sapiens) (UniProt O43603). In words: blockers of human galanin receptor 2 – cell-based, confirmation (AID 866; in the data active = inhibition above about 27%;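 also: cells stimulated with galanin at about its EC80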). The conditions noted are these: GALR2-expressing cells, antagonist mode, at 4 µM, active compounds read high.
Assay [4] can be described thus: nonspecific BLA reporter inhibition – CHO NFAT-bla cells, FRET readout, counter-screen for GALR2 antagonist project, confirmation (AID 867;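 active = inhibition above the mean inhibition across tested compounds plus 3 SD, cut at about 27% in these data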;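 also: 0% = 500 nM thapsigargin stimulated wells and 100% = unstimulated BSA only wells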). The conditions noted are these: beta-lactamase FRET, thapsigargin-stimulated, at 4.2 µM, active compounds read high. A general note: The purpose of a counterscreen is to sort out artefacts and off-target activity.
A short description of assay [5]: VP16-driven transactivation reporter suppression – cell-based, luminescence, HEK293, counter-screen for COUP-TFII antagonist project (AID 687007; in the data active = inhibition above about 13%). The conditions noted are these: HEK293 Gal4-VP16 luciferase reporter, at 8.5 µM, active compounds read high.
Assay [6] deals with COUP transcription factor 2 (Homo sapiens) (UniProt P24468). Description: retest of COUP-TFII reporter suppressors – cell-based, luciferase reporter, HEK293, triplicate, confirmation (AID 687008;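 active = mean inhibition over three repeats above a set limit taken from the earlier primary screen, cut at about 38% in these data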;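 also: 100% = cells given the luciferase reporter alone without the COUP-TF2 vector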). The conditions noted are these: HEK293 NGFI-A luciferase reporter, luminescence; at 8.5 µM; active compounds read high.

A number with no mark means an inactive call. The list shows a part of the results. Calls of active or inactive are those of the source. Rule as the data show it, unless noted: active = inhibition above about 36%; inactive = the rest.

As a reminder, the inhibition is the drop in the measured response relative to a control, in per cent.

Sequence of Nuclear receptor coactivator 2 (Homo sapiens) (Q15596 whole entry, looked up, the tested form may be a part): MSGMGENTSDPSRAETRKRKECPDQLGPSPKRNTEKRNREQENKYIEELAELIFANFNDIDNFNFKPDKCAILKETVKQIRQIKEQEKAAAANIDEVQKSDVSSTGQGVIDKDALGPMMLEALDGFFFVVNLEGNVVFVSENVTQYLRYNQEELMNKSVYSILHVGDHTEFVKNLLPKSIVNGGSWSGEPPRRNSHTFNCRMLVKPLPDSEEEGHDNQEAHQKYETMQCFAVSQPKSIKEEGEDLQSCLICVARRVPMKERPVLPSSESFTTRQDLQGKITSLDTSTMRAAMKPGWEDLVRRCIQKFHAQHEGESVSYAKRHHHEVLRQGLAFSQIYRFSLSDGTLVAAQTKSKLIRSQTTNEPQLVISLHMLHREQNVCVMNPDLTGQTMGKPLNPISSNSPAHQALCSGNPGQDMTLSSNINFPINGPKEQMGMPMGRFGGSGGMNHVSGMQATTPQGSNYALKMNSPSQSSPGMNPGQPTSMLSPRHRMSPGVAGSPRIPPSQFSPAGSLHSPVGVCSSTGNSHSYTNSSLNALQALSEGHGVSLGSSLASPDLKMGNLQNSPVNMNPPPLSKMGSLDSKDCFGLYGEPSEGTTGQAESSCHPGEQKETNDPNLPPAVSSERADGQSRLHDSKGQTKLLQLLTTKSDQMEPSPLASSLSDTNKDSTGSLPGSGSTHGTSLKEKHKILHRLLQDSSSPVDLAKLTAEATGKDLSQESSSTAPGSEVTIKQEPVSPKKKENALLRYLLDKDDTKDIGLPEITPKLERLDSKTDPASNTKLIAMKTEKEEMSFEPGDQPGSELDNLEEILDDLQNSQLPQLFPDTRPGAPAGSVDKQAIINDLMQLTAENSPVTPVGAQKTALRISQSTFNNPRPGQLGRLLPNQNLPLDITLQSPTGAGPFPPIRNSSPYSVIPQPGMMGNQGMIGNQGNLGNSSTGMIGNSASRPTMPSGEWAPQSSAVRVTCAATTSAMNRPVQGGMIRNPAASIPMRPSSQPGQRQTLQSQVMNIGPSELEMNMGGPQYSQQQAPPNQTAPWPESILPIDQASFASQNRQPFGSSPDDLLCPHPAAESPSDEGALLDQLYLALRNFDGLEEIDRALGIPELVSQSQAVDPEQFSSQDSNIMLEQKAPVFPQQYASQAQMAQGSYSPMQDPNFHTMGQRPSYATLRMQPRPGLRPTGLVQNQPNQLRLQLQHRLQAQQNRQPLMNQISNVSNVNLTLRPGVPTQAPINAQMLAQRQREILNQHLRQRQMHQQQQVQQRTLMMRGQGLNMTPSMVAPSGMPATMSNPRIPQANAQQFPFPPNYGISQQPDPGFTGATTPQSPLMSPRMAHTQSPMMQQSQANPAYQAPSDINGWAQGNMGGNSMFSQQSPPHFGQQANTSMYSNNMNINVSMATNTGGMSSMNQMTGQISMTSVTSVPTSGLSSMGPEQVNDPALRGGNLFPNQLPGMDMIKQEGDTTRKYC
Sequence of Galanin receptor type 2 (Homo sapiens) (O43603 whole entry, looked up): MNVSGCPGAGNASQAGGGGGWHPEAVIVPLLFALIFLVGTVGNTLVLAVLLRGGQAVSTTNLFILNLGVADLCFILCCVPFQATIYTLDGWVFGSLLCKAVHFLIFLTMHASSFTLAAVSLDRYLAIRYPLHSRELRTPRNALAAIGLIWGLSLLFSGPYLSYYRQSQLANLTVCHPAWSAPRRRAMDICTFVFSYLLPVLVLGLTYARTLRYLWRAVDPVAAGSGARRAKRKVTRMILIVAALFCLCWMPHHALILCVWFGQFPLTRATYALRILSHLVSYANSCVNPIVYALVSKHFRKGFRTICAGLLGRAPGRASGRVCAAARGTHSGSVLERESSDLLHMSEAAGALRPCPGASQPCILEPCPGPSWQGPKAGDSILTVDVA
Sequence of COUP transcription factor 2 (Homo sapiens) (P24468 whole entry, looked up): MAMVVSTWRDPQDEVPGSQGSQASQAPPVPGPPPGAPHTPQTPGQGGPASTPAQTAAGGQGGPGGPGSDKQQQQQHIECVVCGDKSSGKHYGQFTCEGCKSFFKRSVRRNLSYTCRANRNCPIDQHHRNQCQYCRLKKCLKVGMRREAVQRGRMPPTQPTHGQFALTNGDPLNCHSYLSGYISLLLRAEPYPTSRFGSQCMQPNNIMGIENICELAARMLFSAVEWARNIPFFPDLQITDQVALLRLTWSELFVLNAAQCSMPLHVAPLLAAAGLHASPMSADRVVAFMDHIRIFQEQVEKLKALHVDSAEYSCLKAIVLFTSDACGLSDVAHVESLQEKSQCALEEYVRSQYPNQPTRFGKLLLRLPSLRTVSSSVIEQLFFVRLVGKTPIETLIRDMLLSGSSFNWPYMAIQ

On to `COc1ccc(C(=O)Nn2c(SCC(=O)N3CCC(C)CC3)nc3ccccc3c2=O)cc1`, for which the inhibition is 23.9% in assay [1] and 28.9% in assay [2].
With `O=C(CCCN1C(=O)/C(=C/c2ccccc2Cl)SC1=S)NCCCN1CCOCC1`, the inhibition in assay [1] was 33.6%; in assay [2] it was 45.9%.
Consider `CC(C)OC(=O)c1ccc(NCc2cc(O)ccc2O)cc1Cl`, for which the inhibition is 19.4% in assay [1] and 89.1% (active) in assay [2].
Take `Cc1ccc2c(c1)nnn2C1CCN(CC(=O)N(c2ccccc2)c2ccccc2)CC1`: the inhibition in assay [1] was 14.5%; in assay [2], 33.7%.
With `Cc1ccc(NC(=O)c2ccc(NC(=O)C3CCCCC3C(=O)O)cc2)cc1` (stereo not drawn), the inhibition was -56% in assay [1] and -17.6% in assay [2].
On the same counts, the results for `COc1cc(OC)cc(C(=O)NCC2CCN(C(=O)C(=O)c3cccs3)CC2)c1` are 18.9% and 18%.
Take `Cc1cc2c(cc1C)C(=O)NC(C)(C)C2`: the inhibition was 2.03% in assay [1] and 28.2% in assay [2].
In the case of `Cc1ccc(N(C(=O)CCl)C(C(=O)NC2CCCCC2)c2cccnc2)cc1C` (stereo not drawn), the inhibition in assay [1] was 55.2% (active); in assay [2] it was 61.7% (active).
As to `COc1cc(OC)c(-c2c3cc(O)c(=O)cc-3oc3cc(O)c(O)cc23)cc1OC`, the values for the inhibition in assay [1] and in assay [2] were 9.48% and 3.62%, respectively.
In the case of `CC(=O)Nc1ccc(NC(=O)c2cc(=O)c3ccccc3o2)cc1`, the inhibition in assay [1] was -12.5%; in assay [2], -8.33%.
The corresponding values for `Cc1ccc(-n2nc3ccc(N)cc3n2)c(C)c1` are -39.4% and 21.3%.
For the compound `O=C(CCc1nnc(C2CCCCC2)o1)N1CCC(Oc2cccnc2)CC1`, the inhibition in assay [1] was 1.02%; in assay [2], 4.42%.
In the case of `S=C(NCc1ccc(Cl)cc1)NC1CCN(Cc2ccccc2)CC1`, the inhibition in assay [1] was -17.5%; in assay [2], 19.2%.
The corresponding values for `COc1cccc(NC(=O)Nc2nnc(CC(=O)NCc3ccccc3)s2)c1` are -17.5% and 24.5%.
Turning to `CCOC(=O)CCSc1nc(C(C)(C)C)cc(C(F)(F)F)c1C#N`, the values for the inhibition in assay [1] and in assay [2] were -14.2% and -27.6%, respectively.
Consider `Cc1ccc(NC(=O)CSc2ncnc3ccccc23)cc1S(=O)(=O)N1CCCCC1`, for which the inhibition was 6.85% in assay [1] and 30% in assay [2].
As for `CC(=O)OC1CCC2(C)C(CCC3C4CC=C(C(C)=O)C4(C)OC(=O)CC32)C1` (stereo not drawn), the inhibition was 20.8% in assay [1] and 16.1% in assay [2].
For `CC[n+]1cccc(-c2nc3ccccc3s2)c1`, the results for the inhibition in assay [1] and in assay [2] were 9.34% and 13%, respectively.
The corresponding values for `O=C(NCCCN1CCN(c2ccccc2)CC1)C1CCCN(c2ncnc3c2nc2n3CCCCC2)C1` (stereo not drawn) are 6.18% and -21.6%.
As to `COC(=O)[C@H]1C[C@@]2(c3ccccc3)c3ccccc3N(S(=O)(=O)c3ccccc3)[C@H]2N1`, the inhibition in assay [1] is 6.95%; in assay [2], 18.3%.
On the same counts, the results for `NCCCCCc1nnc(SCc2ccccc2Cl)o1` are 48.5% (active) and 53.5% (active).
On to `Nn1cnnc1SCC(=O)N1CCc2ccccc2C1`, for which the inhibition was 3.54% in assay [1] and -22.3% in assay [2].
`O=C(Cc1ccc(-c2ccccc2)cc1)NNC(=S)NCc1ccco1`: the inhibition was -22.3% in assay [1] and -9.18% in assay [2].
The corresponding values for `N#Cc1c(NC(=O)CSc2ncn[nH]2)sc2c1CCCC2` are 84% (active) and 88.2% (active).
Take `CCOC(=O)[C@H]1[C@H]2COc3ccc(Br)cc3[C@@H]2N2C(=O)CN(Cc3ccco3)C(=O)[C@@]12C`: the inhibition was 0.08% in assay [1] and -14.4% in assay [2].
Take `CCOC(=O)c1c(NC(=O)/C=C/C(=O)O)sc(C)c1-c1ccc(C(C)(C)C)cc1`: the inhibition in assay [1] was 32.9%; in assay [2], 17.2%.
With `C=C1CC2(OC1=O)c1ccccc1CCc1ccccc12`, the inhibition was 49.2% (active) in assay [1] and 29.7% in assay [2].
The corresponding values for `CCOC(=O)c1[nH]c(=S)n(-c2ccccc2)c1C(=O)OCC` are -1.17% and -17.4%.
Turning to `CCS(=O)(=O)c1ncc(Cl)c(C(=O)Nc2ccc(S(=O)(=O)N3CCC(C)CC3)cc2)n1`, the inhibition is 89.9% (active) in assay [1] and 86.7% (active) in assay [2].
The corresponding values for `CCOC(=O)C1CCCN(C(=O)CCNS(=O)(=O)c2ccc(Br)cc2)C1` (stereo not drawn) are 10.6% and -4.97%.
Regarding `Brc1cccc(-c2cnc3n2CCCCC3)c1`, the figures for the inhibition in assay [1] and in assay [2] were 12.6% and 29.2%, respectively.
With `Cc1ccc(CN2CCC(C(=O)Nc3ccc(Oc4cccnc4)cc3)CC2)cc1`, the inhibition was 7.59% in assay [1] and -0.58% in assay [2].
Take `CN(C)S(=O)(=O)c1cccc(NC(=O)COC(=O)C2(c3ccccc3F)CCCC2)c1`: the inhibition in assay [3] is 17.7%; in assay [4] it was 15.1%.
As to `CCN(CC)P(=O)(C(NC(=O)OC)C(F)(F)C(F)(F)C(F)(F)C(F)F)N(CC)CC` (stereo not drawn), the values for the inhibition in assay [5] and in assay [6] were 7.83% and 14.8%, respectively.

The record behind these values is PubChem BioAssay.
